Our source for the z-score values is PubChem BioAssay.

Assay [1] can be described thus: compound effects on lung adenocarcinoma cell viability – A549, calcein-AM fluorescence, 48 h, basal, profiling panel (AID 1162). The settings on record: higher = more signal.
Assay [2] can be described thus: compound effects on differentiated 3T3-L1 adipocyte viability – cell-based, 3T3-L1 adipocytes, calcein-AM fluorescence, 48 h, basal, profiling panel (AID 1163). The settings on record: 3T3-L1 adipocytes viability, higher = more signal.
The nature of assay [3]: compound effects on hepatocellular carcinoma cell viability – HepG2, calcein-AM fluorescence, 48 h, basal, profiling panel (AID 1164). Conditions: higher = more signal.
The nature of assay [4]: compound effects on multiple myeloma cell viability – MM1S, calcein-AM fluorescence, 48 h, basal, profiling panel (AID 1165). Conditions: higher = more signal.
Assay [5] in a line: calcein-AM signal in unstimulated myeloma cells – cell-based, calcein-AM fluorescence, 48 h, PK04 Diversity Set, profiling panel (AID 1166).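 Also: cells grown under basal conditions without added stimulus.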 The settings on record: RPMI8226 myeloma viability, higher = more signal.
Assay [6] in a line: JC-1 mitochondrial signal, unstimulated HepG2 cells – cell-based, JC-1 fluorescence, 24 h, 100 nL compound, profiling panel (AID 1167). Conditions: HepG2 mitochondrial potential, higher = more signal.
Assay [7] can be described thus: JC-1 mitochondrial signal, unstimulated adipocytes – cell-based, JC-1 fluorescence, 3T3-L1 adipocytes, 24 h, 100 nL compound, profiling panel (AID 1168). Conditions: JC-1 mitochondrial fluorescence, higher = more signal, called active from +8 up or from −8 down.
The nature of assay [8]: JC-1 mitochondrial signal, unstimulated myeloma cells – cell-based, JC-1 fluorescence, RPMI8226, 24 h, 100 nL compound, profiling panel (AID 1169). The settings on record: JC-1 mitochondrial potential fluorescence, higher = more signal.
Assay [9] in a line: JC-1 mitochondrial signal, unstimulated MM1S myeloma – cell-based, JC-1 fluorescence, 24 h, 100 nL compound, profiling panel (AID 1170). Conditions: MM1S mitochondrial potential, higher = more signal.
A short description of assay [10]: resazurin metabolic signal in A549 cells – cell-based, resazurin fluorescence, 24 h, PK04 Diversity Set, profiling panel (AID 1171). Conditions: A549 viability, higher = more signal, called active from +8 up or from −8 down. A general note: Resazurin is reduced to fluorescent resorufin, in cell work by metabolically active cells.

Activity calls are given as the source filed them.
Also: test concentration not given here.

Regarding `O=C1N(Cc2ccccc2)Cc2ccccc2C[C@@]12COC(c1ccc(OCCCO)cc1)=N2`, the z-score in [1] was -1.62; in assay [2] it was 1.06; in assay [3], 0.325; in assay [4] it was -3.63; in assay [5] it was -4.39; in assay [6], -0.641. Besides, the z-score in [7] was 0.172 (inactive); in assay [8] it was -1.18; in assay [9] it was -1.91; in assay [10], -2.8 (inactive).

As to `C=CCNC(=O)[C@@H]1[C@H]2C(=O)O[C@H](c3ccccc3)[C@H](c3ccccc3)N2[C@H](c2ccc(OCCO)cc2)[C@@]12C(=O)Nc1ccc(C#CCNC(N)=O)cc12`, the z-score in assay [1] was -0.842; in assay [2] it was 0.274; in [3] it was -0.397; in assay [4], 0.0041; in assay [5], 0.155; in assay [6] it was -0.921. The z-score in [7] was -0.962 (inactive); in assay [8], 0.672; in assay [9], 1.23; in assay [10], 0.36 (inactive).

Regarding `COc1ccc([Si](C)(C)[C@H]2[C@H](CC(=O)N(CCO)Cc3ccccc3)O[C@@]3(C(=O)N(Cc4cccc(N5CCCCC5=O)c4)c4ccccc43)[C@@H]2C)cc1`, the z-score is -0.166 in assay [1]; 1.19 in assay [2]; -1.16 in assay [3]; -0.391 in assay [4]; -4.18 in assay [5]; 0.553 in assay [6]. In addition, the z-score was 1.65 (inactive) in assay [7], -0.981 in [8], -1.61 in assay [9] and -1.91 (inactive) in assay [10].

Take `C=CC[C@H](OC(=O)Nc1ccc(SC)cc1)c1ccc(O)c(F)c1`: the z-score was -1.24 in assay [1]; -0.152 in assay [2]; -1.82 in [3]; -1.59 in assay [4]; -1.64 in [5]; -3.17 in assay [6]. The z-score is 2.25 (inactive) in [7], -0.325 in assay [8], -0.716 in [9] and -1.01 (inactive) in assay [10].

As for `COc1ccc(C(O)C2C=CC3C(=O)N(C)C(=O)C3N2Nc2ccccc2)cc1` (stereo not given), the z-score was -1.12 in assay [1]; -0.221 in [2]; -0.393 in assay [3]; 0.291 in assay [4]; -0.301 in [5]; -1.27 in [6]. Further, the z-score in assay [7] is -0.0635 (inactive); in assay [8], -0.176; in [9], -0.153; in assay [10] it was -1.27 (inactive).

As to `CCN1C(=O)C2CC(=O)C3C(CN(S(=O)(=O)c4ccc(C)cc4)C3c3ccc(C)cc3)C2C1=O` (stereo not given), the z-score in assay [1] was 0.159; in [2] it was -0.902; in [3] it was 0.118; in assay [4], 1.03; in assay [5], 0.0667; in assay [6], -0.167. Besides, the z-score in assay [7] is -0.00388 (inactive); in [8], -0.129; in [9], -1.25; in [10], -0.064 (inactive).

`COC(=O)C[C@H]1O[C@]2(C(=O)N(C)c3ccccc32)[C@@H](C)[C@@H]1[Si](C)(C)c1ccccc1`: the z-score in [1] was -0.843; in assay [2], 1.01; in assay [3] it was -1.05; in [4], -0.344; in [5], -0.0598; in assay [6] it was -0.57. Besides, the z-score was 0.611 (inactive) in [7], -0.0109 in assay [8], 0.425 in [9] and 1.38 (inactive) in [10].

As to `CCOC(=O)C1=CCC(c2ccncc2)N(S(=O)(=O)c2ccc(C)cc2)C1` (stereo not given), the z-score is -1.72 in assay [1]; -0.784 in [2]; -1.37 in [3]; -2.28 in assay [4]; -1.31 in assay [5]; -1.41 in assay [6]. For the same compound, the z-score was 0.561 (inactive) in assay [7], 0.115 in assay [8], -1.61 in [9] and -0.44 (inactive) in assay [10].

As to `CCOC(=O)C=C1C[C@@H](c2cccc([N+](=O)[O-])c2)O[C@@H](c2cccc([N+](=O)[O-])c2)O1`, the z-score is -0.865 in [1]; -0.477 in assay [2]; 0.177 in [3]; -0.71 in assay [4]; -0.588 in [5]; 3.97 in assay [6]. The z-score is 0.94 (inactive) in assay [7], 0.779 in assay [8], -0.351 in [9] and 1.44 (inactive) in assay [10].

With `COC(=O)[C@@]1(Cc2ccc(F)cc2)[C@H]2c3cc(C(=O)N4CCCC4)n(Cc4ccc(OC(F)(F)F)cc4)c3C[C@H]2CN1C(=O)c1ccccc1`, the z-score in [1] is -1.21; in assay [2], -0.749; in assay [3], 0.0322; in assay [4] it was -1.04; in assay [5], -0.55; in [6] it was -0.269. The z-score is -1.35 (inactive) in assay [7], -0.603 in [8], -0.787 in [9] and -0.165 (inactive) in [10].

In the case of `COc1cc(CO)cc(I)c1O[C@H]1C=C(C(=O)NCCO)C[C@@H](N(CCN2CCOCC2)C(=O)C2CCCO2)[C@@H]1O` (stereo not given in full), the z-score in assay [1] was 1.51; in assay [2], -0.786; in assay [3], 0.315; in assay [4] it was 0.605; in assay [5] it was -0.984; in assay [6], 1.68. Besides, the z-score is -0.526 (inactive) in assay [7], 0.385 in assay [8], -0.1 in assay [9] and -0.0953 (inactive) in [10].

On to `CN(C)C(=O)[C@]1(CCS(=O)(=O)c2ccccc2)N=C(c2ccc(OCCCO)cc2)O[C@@H]1c1ccccc1CN=[N+]=[N-]`, for which the z-score in [1] is -0.306; in assay [2], -0.0349; in assay [3] it was 0.589; in assay [4], -1.29; in assay [5], 0.382; in assay [6], -0.12. Further, the z-score in assay [7] is -0.197 (inactive); in assay [8] it was 0.0522; in assay [9] it was -0.776; in assay [10] it was 1.09 (inactive).

With `COC(=O)C1(CC(C)C)C=C2C(=C(C)C(=O)C2C)CN1` (stereo not given), the z-score is -1.23 in assay [1]; -0.291 in assay [2]; -1.14 in [3]; -0.945 in [4]; -1.77 in [5]; -1.04 in assay [6]. In addition, the z-score in assay [7] is -1.83 (inactive); in assay [8] it was 0.147; in assay [9] it was -0.92; in [10], -0.726 (inactive).

As to `Cc1ccc(S[C@]2(C(=O)NC(C)C)CC(=O)N(Cc3ccccc3)[C@@H]2c2ccc(CO)cc2)cc1`, the z-score in [1] was 1.72; in assay [2], -0.089; in assay [3] it was 1.15; in [4] it was 0.0456; in assay [5], 1.23; in [6], 1.18. Also, the z-score in assay [7] was 0.391 (inactive); in assay [8] it was 0.135; in assay [9] it was -0.177; in assay [10], -0.3 (inactive).

Regarding `COCCOC(=O)N1C(=O)[C@@]2(c3cc(C#CC4=CCCCC4)ccc31)[C@H](C(=O)N1CCCCCCC1)[C@H]1C(=O)O[C@H](c3ccccc3)[C@H](c3ccccc3)N1[C@@H]2c1ccccc1OCCO`, the z-score in assay [1] is -0.314; in assay [2] it was 0.922; in [3], -0.107; in assay [4], -0.99; in assay [5] it was -0.813; in [6] it was 0.0436. The z-score was 0.992 (inactive) in assay [7], -0.966 in assay [8], -0.982 in assay [9] and 0.356 (inactive) in assay [10].
